Experimental findings from PubChem BioAssay (NCI) are described below.

The structures appear in SMILES notation. About 83,000 compounds went through this panel and 20% of them were active in at least one assay; those are over-represented in the sample as a whole.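 Each cell line was grown in a 96-well plate and treated with one concentration of compound for 48 hours. Values below 10 were considered active.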 Unmarked numbers belong to inactive results. Calls of active or inactive are those of the source.

Test systems include DU-145 prostate; K-562 leukemia; MALME-3M melanoma; MDA-MB-231 breast; RXF 393 renal; SF-268 CNS; SF-295 CNS; SF-539 CNS; UACC-257 melanoma; M14 melanoma; HCT-15 colon; HT29 colon; SNB-75 CNS; SNB-19 CNS; U251 CNS; PC-3 prostate; SK-MEL-5 melanoma; UACC-62 melanoma; LOX IMVI melanoma; SK-MEL-28 melanoma.
Common to all, as to assay: NCI-60 one-dose screen, 48 h (100 = growth as untreated, 0 = no growth, -100 = all killed)
Common to all, as to settings: 10 µM unless noted

In the case of `CCN(CC)CCOc1ccc(/C(=C(\C)c2ccc(Cl)cc2)c2ccc(Cl)cc2)cc1`, the growth is 97.2% in the experiment with DU-145 prostate; 7.09% (active) with K-562 leukemia; 87.2% in the experiment on MALME-3M melanoma; 84.3% with MDA-MB-231 breast; 51.2% in the experiment on RXF 393 renal; 80.7% in the experiment on SF-268 CNS. For the same compound, the growth in the experiment on SF-295 CNS was 65.2%; in the experiment with SF-539 CNS, 67%; with UACC-257 melanoma it was 96.1%; in the experiment on M14 melanoma it was 71%; in the experiment with HCT-15 colon, 21.7%; in the experiment with HT29 colon it was 8.96% (active). In addition, the growth was 116% in the experiment on SNB-75 CNS; 79.3% with SNB-19 CNS; 54% in the experiment with U251 CNS; 70.7% with PC-3 prostate; 38% in the experiment on SK-MEL-5 melanoma; 88.4% in the experiment with UACC-62 melanoma. Further, the figures for the growth with LOX IMVI melanoma and in the experiment on SK-MEL-28 melanoma were 35.4% and 75.6%, respectively.
As to `Cc1ccc(Nc2nccc(N(C)c3ccc4c(C)n(C)nc4c3)n2)cc1S(N)(=O)=O`, the growth was 39.4% in the experiment with DU-145 prostate; 7.01% (active) with K-562 leukemia; 2.35% (active) in the experiment on MALME-3M melanoma; -2.02% (active) in the experiment on MDA-MB-231 breast; -37.5% (active) in the experiment with RXF 393 renal; 45.4% in the experiment on SF-268 CNS. The growth in the experiment with SF-295 CNS is 31.1%; with SF-539 CNS, -45.2% (active); with UACC-257 melanoma, -6.96% (active); in the experiment on M14 melanoma, -3.62% (active); with HCT-15 colon, 14.3%; in the experiment with HT29 colon, 3.61% (active). In addition, the growth with SNB-75 CNS was -25.9% (active); in the experiment on SNB-19 CNS it was 30.9%; with U251 CNS, 18.8%; with PC-3 prostate, 45.2%; in the experiment with SK-MEL-5 melanoma, -34% (active); in the experiment on UACC-62 melanoma, -18.3% (active). Moreover, the growth in the experiment with LOX IMVI melanoma is -30.1% (active); in the experiment with SK-MEL-28 melanoma, 8.83% (active).
In the case of `CC(C)(C)c1cnc(CSc2cnc(NC(=O)C3CCNCC3)s2)o1`, the growth with DU-145 prostate is 7.26% (active); in the experiment with K-562 leukemia, 4.07% (active); in the experiment on MALME-3M melanoma, -41.1% (active); in the experiment with MDA-MB-231 breast, 6.82% (active); with RXF 393 renal it was -51.5% (active); in the experiment with SF-268 CNS, 12%. Besides, the growth is 11.6% with SF-295 CNS; -33.1% (active) in the experiment with SF-539 CNS; -25.5% (active) in the experiment on UACC-257 melanoma; -58.6% (active) in the experiment with M14 melanoma; 22.8% in the experiment with HCT-15 colon; -9.89% (active) in the experiment on HT29 colon. The growth in the experiment with SNB-75 CNS is -39.5% (active); in the experiment on SNB-19 CNS it was 12.4%; in the experiment on U251 CNS it was 2.2% (active); in the experiment on PC-3 prostate, 0.914% (active); in the experiment with SK-MEL-5 melanoma, -47.2% (active); in the experiment with UACC-62 melanoma it was -49.7% (active). Besides, the growth was 6.56% (active) in the experiment on LOX IMVI melanoma and -12.8% (active) with SK-MEL-28 melanoma.
For the compound `Cc1nn(-c2ccccc2)c2c1N=c1s/c(=C\c3cn(-c4ccccc4)nc3-c3ccc(Cl)cc3)c(=O)n1C(C)N2` (stereo not given), the growth in the experiment on DU-145 prostate was 59.7%; in the experiment on K-562 leukemia, 119%; in the experiment on MALME-3M melanoma, 124%; in the experiment with MDA-MB-231 breast, 78.5%; in the experiment with RXF 393 renal, 114%; with SF-268 CNS, 91%. Also, the growth is 116% with SF-295 CNS; 85.6% with SF-539 CNS; 111% with UACC-257 melanoma; 107% in the experiment with M14 melanoma; 85.8% with HCT-15 colon; 94.3% in the experiment with HT29 colon. For the same compound, the growth in the experiment with SNB-75 CNS was 86.4%; in the experiment with SNB-19 CNS it was 98.9%; with U251 CNS, 85.2%; with PC-3 prostate, 82.4%; in the experiment on SK-MEL-5 melanoma, 85%; in the experiment with UACC-62 melanoma, 106%. The growth was 87.6% with LOX IMVI melanoma and 118% with SK-MEL-28 melanoma.
For the compound `Ic1ccccc1-c1ccccc1`, the growth in the experiment on DU-145 prostate is 114%; in the experiment with K-562 leukemia it was 104%; in the experiment with MALME-3M melanoma, 95%; in the experiment on MDA-MB-231 breast, 102%; in the experiment with RXF 393 renal, 105%; with SF-268 CNS, 105%. Also, the growth was 122% in the experiment with SF-295 CNS; 108% in the experiment with SF-539 CNS; 99% in the experiment with UACC-257 melanoma; 103% in the experiment on M14 melanoma; 112% in the experiment on HCT-15 colon; 114% with HT29 colon. The growth in the experiment on SNB-75 CNS is 95.3%; in the experiment with SNB-19 CNS, 101%; with U251 CNS it was 105%; in the experiment on PC-3 prostate, 99.9%; in the experiment with SK-MEL-5 melanoma, 111%; in the experiment with UACC-62 melanoma, 100%. For the same compound, the growth in the experiment on LOX IMVI melanoma was 103%; in the experiment on SK-MEL-28 melanoma it was 113%.
With `COC(=O)N[C@@H](C)CNc1nccc(-c2cn(C(C)C)nc2-c2cc(Cl)cc(NS(C)(=O)=O)c2F)n1`, the growth in the experiment with DU-145 prostate is 79.6%; in the experiment with K-562 leukemia it was 69.4%; with MALME-3M melanoma, 1.63% (active); with MDA-MB-231 breast it was 61%; in the experiment with RXF 393 renal, 42.7%; in the experiment on SF-268 CNS, 82.2%. Also, the growth was 103% with SF-295 CNS; 91.2% in the experiment on SF-539 CNS; -25.8% (active) in the experiment with UACC-257 melanoma; 3.81% (active) in the experiment on M14 melanoma; 53.6% in the experiment on HCT-15 colon; 7.99% (active) in the experiment with HT29 colon. For the same compound, the growth was 51.8% with SNB-75 CNS; 108% in the experiment with SNB-19 CNS; 87.2% in the experiment with U251 CNS; 90.7% in the experiment with PC-3 prostate; 51.4% with SK-MEL-5 melanoma; -11% (active) with UACC-62 melanoma. In addition, the growth with LOX IMVI melanoma is 37.5%; in the experiment on SK-MEL-28 melanoma, -0.756% (active).
`CC(C)(C)OC(=O)N1CCC(O)[C@@H](O[Si](c2ccccc2)(c2ccccc2)C(C)(C)C)[C@H]1/C=C/c1ccccc1` (stereo not given in full): the growth in the experiment on DU-145 prostate was 57.6%; with K-562 leukemia it was 38.7%; with MALME-3M melanoma, 47.3%; in the experiment on MDA-MB-231 breast it was 49.5%; in the experiment on RXF 393 renal it was 6.38% (active); with SF-268 CNS, 52.5%. For the same compound, the growth in the experiment on SF-295 CNS is 36.7%; with SF-539 CNS, 57.1%; in the experiment on UACC-257 melanoma, 40.8%; with M14 melanoma, 50%; in the experiment on HCT-15 colon it was 41.1%; with HT29 colon it was 37.9%. Also, the growth was 46.8% in the experiment on SNB-75 CNS; 58.5% in the experiment with SNB-19 CNS; 44.4% in the experiment with U251 CNS; 14% in the experiment with PC-3 prostate; 30.2% in the experiment with SK-MEL-5 melanoma; 57.1% in the experiment with UACC-62 melanoma. In addition, the figures for the growth with LOX IMVI melanoma and in the experiment with SK-MEL-28 melanoma were 61.4% and 65.1%, respectively.
Regarding `CNC(=O)c1cnc(C)nc1-c1cc(C(C)(C)C)c(O)c(C(C)(C)C)c1`, the growth is 99.8% in the experiment on DU-145 prostate; 90.4% in the experiment with K-562 leukemia; 87.5% with MALME-3M melanoma; 87.5% with MDA-MB-231 breast; 111% in the experiment on RXF 393 renal; 98% in the experiment with SF-268 CNS. Also, the growth is 88.5% with SF-295 CNS; 91.9% with SF-539 CNS; 100% in the experiment on UACC-257 melanoma; 94.1% in the experiment with M14 melanoma; 103% in the experiment on HCT-15 colon; 106% in the experiment on HT29 colon. The growth was 67.6% in the experiment with SNB-75 CNS; 87.2% in the experiment on SNB-19 CNS; 97.1% in the experiment with U251 CNS; 89.3% in the experiment with PC-3 prostate; 92.1% in the experiment with SK-MEL-5 melanoma; 90.7% in the experiment with UACC-62 melanoma. Further, the growth in the experiment on LOX IMVI melanoma was 110%; in the experiment on SK-MEL-28 melanoma, 107%.
